According to PubChem BioAssay AID488913 (National Center for Advancing Translational Sciences (NCATS), 2010):
“And” between values parts separate entries of the source, which are not always exact repeats. Equal entries are not always repeated. Inconclusive results are not listed. The source made the active and inactive calls. The call rests on the fitted dose curve; in most records, active means well fitted inhibition curve with a large enough effect; inconclusive means small, poorly fitted or top-dose-only effect, or effect the other way; inactive means no such curve, though single readings can be large or run the other way.

experiment: Confirmation Concentration-Response Assay for lipid storage modulators: for probe SAR; settings: Drosophila S3 cells, BODIPY lipid droplet fluorescence, 18-24 h; series mostly up to 46.1 µM
Excerpt: NIH Molecular Libraries Probe Production Centers Network [MLPCN] NIH Chemical Genomics Center [NCGC] MLPCN Grant: 1 R03 MH085686-01 Assay Submitter (PI): Beller, Mathias; Max-Planck-Institut fur Biophysikalische Chemie NCGC Assay Overview: Storing lipids as a reservoir for energy or the anabolism of elementary metabolites is a common feature of probably all cells and is conserved from bacteria to humans. The universal cellular lipid storage organelle is the so-called lipid storage droplet (LD). Although ubiquitous, LDs share a simple structure composed of a hydrophobic core that harbors the storage lipids, which is shielded by a droplet-specific phospholipid monolayer to which proteins are attached. The current model of LD biogenesis involves an incorporation of the lipid core into the membrane leaflets of the endoplasmic reticulum (ER) followed by a subsequent budding-like maturation of a LD, which ultimately pinches off. Once released, LD volume can increase by localized lipogenesis or fusion of existing droplets. Storage lipids are re-mobilized enzymatically by lipase activity. Lipase regulation in the adipocyte is heavily studied and involves multiple components including catecholamine signaling, the LD-associated proteins Perilipin and comparative gene identification-58 (CGI-58) and at least two lipases named hormone sensitive lipase (HSL) and adipocyte triglyceride lipase (ATGL). LD regulation outside of the adipocyte is poorly understood and only few components are known. However, there is an urgent need to learn more about ectopic fat depots as mislocalized storage of lipids, for example in the liver or muscle, is an eminent health problem associated with insulin resistance or the metabolic syndrome. We developed a laser-scanning cytometer assay to enable 1,536-well screening and combined the results of the small molecules screen with an RNAi database based on lipid storage.
We dispensed 4 uL of cells at 1.25 x 10^6 cells/mL into LoBase Aurora COC 1,536-well plates (black walled, clear bottom) with a bottle-valve solenoid-based dispenser (Aurora) to obtain 5,000 cells/well. Triacsin C (Sigma-Aldrich T-4540), an inhibitor of long-chain fatty acyl CoA synthetase that blocks synthesis of triglycerides, was used as a positive control for lipid under-storage. A total of 23 nL of compound solution of different concentrations were transferred to the assay plates using a Kalypsys pin tool equipped with a 1,536-pin array containing 10-nL slotted pins (FP1S10, 0.457-mm diameter, 50.8 mm long; V&P Scientific). One microliter of oleic acid (400 uM) was added, and the plate was lidded with stainless steel rubber gasket lined lids containing pinholes. After 18-24 h incubation at 24 degree Celsius and 95% humidity, 4 uL of the dyes BODIPY 493/503 (Molecular Probes) and the Cell Tracker Red CMTPX dye (Molecular Probes) were added to the wells to stain lipid droplets and enumerate cell number, respectively. Fluorescence was detected by excitation of the fluorophores with a 488-nm laser on an Acumen Explorer (TTP Lab Tech). The total intensity in channel 1 (500-530 nm) reflected lipid droplet accumulation. Cells were detected using channel 3 (575- 640 nm) with 5-um width and 100-um depth filters. The ratio of the total intensity in PMT channel 1 over total intensity of channel 3 was also calculated. Percent activity was computed relative to an internal control (100% inhibited lipid droplet deposition due to the presence of 20 uM Triacsin C), which was added to 32 wells/plate.

Structure (SMILES)	Potency
CCOC(=O)C1CCN(C(=O)C(C)(C)NC(=O)Nc2ccccc2Cl)CC1	628 nM (active)
CCOc1ccc(CCNC(=O)c2cc3sccc3n2Cc2ccc(-n3cncn3)cc2)cc1OCC	177 nM (active)
CCOc1ccc(CCNC(=O)c2cc3sccc3n2Cc2ccccc2)cc1OCC	35.3 nM (active)
O=C(NC1CCCc2c1cnn2-c1ccc(F)cc1F)c1cccc(=O)[nH]1 (stereo not given)	7910 nM (active)
CCOc1ccc(CCNC(=O)c2cc3sc(Cl)cc3n2CC)cc1OCC	2230 nM (active)
O=C(CSc1nnc(NCc2ccccc2)s1)Nc1nc(-c2ccc(F)c(F)c2)cs1	1250 nM (active)
COc1ccc(CCNC(=O)c2cc3sccc3n2Cc2ccc(Cl)cc2)cc1OC	194 nM (active)
CCOC(=O)C1CCN(C(=O)C2(NC(=O)Nc3ccc(F)cc3F)CCCCC2)CC1	888 nM (active)
O=C(NC1CCCc2c1cnn2-c1ccc(F)cc1F)c1cnsn1 (stereo not given)	499 nM (active)
CCOc1ccc(CCNC(=O)Cc2ccccc2)cc1OCC	inactive
O=C(NC1CCCc2c1cnn2-c1ccc(F)cc1F)c1ccccn1 (stereo not given)	8.7 nM (active) and 7.9 nM (active)
O=C(NC1CCCc2c1cnn2-c1ccc(F)cc1F)c1cccc(Cn2cccn2)c1 (stereo not given)	125 nM (active)
COc1ccc(CCNC(=O)c2cc3sc(C)cc3n2C)cc1OC	2810 nM (active)
CCOC(=O)C1CCN(C(C)C(=O)NC(=O)NC2CCCCC2)CC1 (stereo not given)	inactive
O=C(NC1CCCc2c1cnn2-c1ccc(F)cc1F)c1ccn[nH]1 (stereo not given)	2810 nM (active)
CCOc1ccc(CCNC(=O)c2cc3sc(CC)cc3n2C)cc1OCC	1220 nM (active)
O=C(NC1CCCc2c1cnn2-c1ccc(F)cc1F)c1cnccn1 (stereo not given)	250 nM (active)
CCOc1ccc(CCNC(=O)c2cc3sccc3n2Cc2cccc(C)c2)cc1OCC	4 nM (active)
O=C(NC1CCCc2c1cnn2-c1ccc(F)cc1F)c1ccc2cc[nH]c2c1 (stereo not given)	7710 nM (active)
O=C(NC1CCCc2c1cnn2-c1cc(F)cc(F)c1)c1ccc(F)cc1Cl (stereo not given)	2230 nM (active)

Structure (SMILES)	Potency
CCOc1ccc(CCNC(=O)c2cc3sccc3n2Cc2cccnc2)cc1OCC	353 nM (active)
CCOC(=O)C1CCN(C(=O)C2(NC(=O)Nc3ccccc3Cl)CCCCC2)CC1	1440 nM (active)
CCOc1ccc(CCNC(=O)C2COc3ccccc3O2)cc1OCC (stereo not given)	11200 nM (active)
COc1ccc(-c2csc(NC(=O)Cc3cccs3)n2)cc1	25000 nM (active)
Cn1c(=O)n(-c2ccc(C(C)(C)C#N)cc2)c2c3cc(-c4cnc5ccccc5c4)ccc3ncc21	1120 nM (active)
CCOc1ccc(CCNC(=O)c2cc3sccc3n2C(C)C)cc1OCC	99.6 nM (active)
CCOC(=O)C1CCCN(C(=O)C2(NC(=O)Nc3ccc(F)cc3F)CCCCC2)C1 (stereo not given)	inactive
CCOc1ccc(CCNC(=O)c2cc3sccc3n2C)cc1OCC	499 nM (active)
O=C(NC1CCCc2c1cnn2-c1cc(F)cc(F)c1)c1cccc2nccnc12 (stereo not given)	3450 nM (active)
Cc1ccc(-n2ncc3c2CCCC3NC(=O)c2c(F)cccc2F)cc1C (stereo not given)	158 nM (active)
Cc1nc(SC(C)C(=O)Nc2nc(-c3ccccc3)cs2)n(CC2CCCO2)c1C (stereo not given)	4450 nM (active)
O=C(NC1CCCCC1)NC1(C(=O)N2CCCC2)CCCCC1	inactive
O=C(NC1CCCc2c1cnn2-c1ccc(F)cc1F)c1cccc(F)c1F (stereo not given)	315 nM (active)
O=C(NC1CCCc2c1cnn2-c1ccc(F)cc1F)c1cccs1 (stereo not given)	17.7 nM (active)
CC(C)(C)OC(=O)NC1CCCc2c1cnn2-c1ccc(F)cc1F (stereo not given)	888 nM (active)
CCOc1ccc(CCNC(=O)c2cc3sccc3n2CCc2ccccc2)cc1OCC	28.1 nM (active)
CC(=O)NCc1ccc(-c2csc(NC(=O)Cc3cccs3)n2)cc1	inactive
O=C(Cc1cccs1)Nc1nc(-c2ccc3c(c2)CCC3)cs1	inactive
CCOc1ccc(CCNC(C)=O)cc1OCC	inactive
CCn1c(C(=O)NCCc2ccc(OC)cc2)cc2sccc21	inactive
